Measurements from PubChem BioAssay (Tox21).
Results filed as inconclusive are left out. Entries that show only a call come without a potency. A number with no mark means an inactive call. Active and inactive are the calls of the source. Calls come from the whole dose curve; as a rule, active = well fitted curve in the direction sought with a large enough effect in the repeat runs; inconclusive = weak or mixed curves; inactive = no such curve, though single readings can be large; an effect the other way counts as inactive or inconclusive.

Experiment: qHTS RealTime-Glo MT Cell Viability Assay in HepG2 cells - 0 hour (AID 1224889); note: nearly all actives have a fitted effect of over 50% in size
Settings: RealTime-Glo luminescence; series mostly up to 76.8 µM
Procedure, shortened: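 Luminescence read-out: viable HepG2 cells reduce a prosubstrate to a NanoLuc substrate, giving a signal proportional to live cell number. Reads taken at 0, 8, 16, 24, 32 and 40 h of compound exposure at 37 C.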
Potency is the fitted concentration of half-maximal effect.

| SMILES | Potency | activity change, negative = cytotoxicity |
| --- | --- | --- |
| Nc1cnn(-c2ccccc2)c(=O)c1Cl | inactive |  |
| Fc1cc(Br)ccc1CBr | inactive |  |
| Nc1cc2c3c(c1)C(c1ccccc1)=N[C@@H](NC(=O)c1cccnc1)C(=O)N3CC2 | inactive |  |
| CCCSC(=O)N(CCC)CCC | inactive |  |
| Cc1cc(C)c(C(=O)P(=O)(C(=O)c2c(C)cc(C)cc2C)c2ccccc2)c(C)c1 | inactive |  |
| CC(Oc1ccc(Oc2ncc(C(F)(F)F)cc2Cl)cc1)C(=O)O (configuration not stated) | inactive |  |
| Cc1coc2c1CCC(C)C2 (configuration not stated) | inactive |  |
| CCN(CC)CCOC(=O)C(C)(c1ccccc1)c1ccccc1 | inactive |  |
| O=C1c2ccccc2C(=O)c2ccccc21 |  | 6.06% [at 15.8 µM] |
| CCCCC(=O)Cl | inactive |  |
| CCC(=O)C(CCN(C)C)(c1ccccc1)c1ccccc1 | inactive |  |
| CCOC(=O)NC(=S)Nc1ccccc1NC(=S)NC(=O)OCC | inactive |  |
| ClC(Cl)Br | inactive |  |
| C(CCOCC1CO1)COCC1CO1 (configuration not stated) | inactive |  |
| OC(c1ccccc1)(c1ccccc1)C1CCNCC1 | inactive |  |
| CCN(CC)C(=O)[C@@H]1C=C2c3cccc4[nH]cc(c34)C[C@H]2N(C)C1 | inactive |  |
| CNC(=O)O/N=C(\C)SC | inactive |  |
| CCCCCCI | inactive |  |
| CC(CC(C#N)(c1ccccc1)c1ccccc1)N(C)C (configuration not stated) | inactive |  |
| C[C@]1(O)CC[C@H]2[C@@H]3CCC4=CC(=O)CC[C@]4(C)[C@@]3(F)[C@@H](O)C[C@@]21C | 12.4 µM (active) |  |
| O=C(Oc1ccc(Br)cc1)N1CCN2CCC1CC2 | inactive |  |
| COc1cc2c(cc1OC)[C@@]13CCN4CC5=CCO[C@H]6CC(=O)N2[C@H]1[C@H]6[C@H]5C[C@H]43 | inactive |  |
| CCCCCCBr | inactive |  |
| CCN(CC)C(C)C(=O)c1ccccc1 (configuration not stated) | inactive |  |
| O=NN1CCCCC1 | inactive |  |
| CN(N=O)C(N)=O | inactive |  |
| OCCSCSCCO | inactive |  |
| CCCCOC(=O)[C@@H](C)Oc1ccc(Oc2ccc(C#N)cc2F)cc1 | inactive |  |

Experiment: A CellTox Green Cytotoxicity Assay to monitor cytotoxicity in HepG2 cells - 8 hour (AID 1224890); note: nearly all actives have a fitted effect of over 45% in size
Settings: CellTox Green fluorescence; series mostly up to 76.8 µM
Procedure, shortened: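 Cells and non-lytic dye reagent are dispensed together (600 HepG2 cells/well) and incubated 5 h before DMSO compound transfer. Kinetic fluorescence is then recorded in the same wells during 40 h at 37 C.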

| SMILES | Potency |
| --- | --- |
| BrCCCCCCBr | inactive |
| Nc1cnn(-c2ccccc2)c(=O)c1Cl | inactive |
| Nc1cc2c3c(c1)C(c1ccccc1)=N[C@@H](NC(=O)c1cccnc1)C(=O)N3CC2 | inactive |
| CCCSC(=O)N(CCC)CCC | inactive |
| Cc1cc(C)c(C(=O)P(=O)(C(=O)c2c(C)cc(C)cc2C)c2ccccc2)c(C)c1 | inactive |
| CC(Oc1ccc(Oc2ncc(C(F)(F)F)cc2Cl)cc1)C(=O)O (configuration not stated) | inactive |
| Cc1coc2c1CCC(C)C2 (configuration not stated) | inactive |
| CC(N)=S | inactive |
| CCN(CC)CCOC(=O)C(C)(c1ccccc1)c1ccccc1 | inactive |
| CCCCC(=O)Cl | inactive |
| CCC(=O)C(CCN(C)C)(c1ccccc1)c1ccccc1 | inactive |
| c1cc2c(c(N3CCNCC3)c1)OCCO2 | inactive |
| CCCSC(=O)Cl | inactive |
| N#CC(CCc1ccc(Cl)cc1)(Cn1cncn1)c1ccccc1 (configuration not stated) | 34.7 µM (active) |
| CCOC(=O)NC(=S)Nc1ccccc1NC(=S)NC(=O)OCC | inactive |
| ClC(Cl)Br | inactive |
| C(CCOCC1CO1)COCC1CO1 (configuration not stated) | inactive |
| OC(c1ccccc1)(c1ccccc1)C1CCNCC1 | inactive |
| CCN(CC)C(=O)[C@@H]1C=C2c3cccc4[nH]cc(c34)C[C@H]2N(C)C1 | inactive |
| NC(=S)C(N)=S | inactive |
| CNC(=O)O/N=C(\C)SC | inactive |
| CCCCCCI | inactive |
| CC(CC(C#N)(c1ccccc1)c1ccccc1)N(C)C (configuration not stated) | inactive |
| C[C@]1(O)CC[C@H]2[C@@H]3CCC4=CC(=O)CC[C@]4(C)[C@@]3(F)[C@@H](O)C[C@@]21C | inactive |
| CCCCCCBr | inactive |
| CCN(CC)C(C)C(=O)c1ccccc1 (configuration not stated) | inactive |
| CN(N=O)C(N)=O | inactive |
| OCCSCSCCO | inactive |
| CCCCOC(=O)[C@@H](C)Oc1ccc(Oc2ccc(C#N)cc2F)cc1 | inactive |
